Data: the supplement of paper PMC6555819

Experiments:
Test in all cases: PBM binding z-score (relative to random genomic background probes); higher = stronger binding; sequences stand for … in GC…GCGATTGACAGCGTAGAATGAAGG
[1] = test system: PPARg:RXRa DBDmut IVT, anti-RXR (DBD mutation: RXRa K156A/R161A, NR concentration 270 nM, RXRa partner concentration 90 nM)
Method in brief: (§1)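 Random background probes are the reference for binding z-scores. These scores derive from regression-normalized fluorescence on custom Agilent 4×180K protein-binding microarrays incubated 1 h with ligand-free nuclear receptor dimers. Binding was detected with antibodies against each partner (one per run).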

[2] = test system: PPARg:RXRa IVT, anti-PPARg (NR concentration 270 nM, RXRa partner concentration 90 nM)
Method in brief: as §1

[3] = test system: PPARg DBDmut:RXRa IVT, anti-PPARg (DBD mutation: PPARg1 K132A/R137A, NR concentration 270 nM, RXRa partner concentration 90 nM)
Method in brief: as §1

[4] = test system: PPARg DBDmut IVT, anti-PPARg (DBD mutation: PPARg1 K132A/R137A, NR concentration 270 nM)
Method in brief: as §1

[5] = test system: PPARg homodimer (NR concentration 180 nM)
Method in brief: as §1

[6] = test system: PXR:RXRa (NR concentration 270 nM, RXRa partner concentration 90 nM)
Method in brief: as §1

[7] = test system: PXR homodimer (NR concentration 270 nM)
Method in brief: as §1

[8] = test system: RARa:RXR (NR concentration 270 nM, RXRa partner concentration 90 nM)
Method in brief: as §1

[9] = test system: RARa homodimer (NR concentration 270 nM)
Method in brief: as §1

[10] = test system: RARb:RXRa (NR concentration 270 nM, RXRa partner concentration 90 nM)
Method in brief: as §1

[11] = test system: RARb homodimer (NR concentration 270 nM)
Method in brief: as §1

[12] = test system: RARg:RXRa (NR concentration 270 nM, RXRa partner concentration 90 nM)
Method in brief: as §1

[13] = test system: RARg homodimer (NR concentration 270 nM)
Method in brief: as §1

[14] = test system: RXRa DBDmut IVT, anti-RXR (DBD mutation: RXRa K156A/R161A, NR concentration 90 nM)
Method in brief: as §1

[15] = test system: RXRa homodimer (NR concentration 180 nM)
Method in brief: as §1

[16] = test system: THRa:RXRa (NR concentration 90 nM, RXRa partner concentration 90 nM)
Method in brief: as §1

[17] = test system: THRa homodimer (NR concentration 90 nM)
Method in brief: as §1

[18] = test system: VDR homodimer (NR concentration 270 nM)
Method in brief: as §1

Row | Sequence | PBM binding z-score [1] | PBM binding z-score [2] | PBM binding z-score [3] | PBM binding z-score [4] | PBM binding z-score [5] | PBM binding z-score [6] | PBM binding z-score [7] | PBM binding z-score [8] | PBM binding z-score [9] | PBM binding z-score [10] | PBM binding z-score [11] | PBM binding z-score [12] | PBM binding z-score [13] | PBM binding z-score [14] | PBM binding z-score [15] | PBM binding z-score [16] | PBM binding z-score [17] | PBM binding z-score [18]
1 | CTAACTAGGTCACGAAAGGTCAAAGTCGAATGAC | 8.88 | 9.03 | 2.32 | 2.06 | 5.96 | 6.97 | 3.14 | 7.47 | 2.75 | 5.6 | 5.7 | 7.92 | 8.55 | 2.56 | 8.14 | 5.08 | 2.55 | 3.54
2 | CCTGCTAGGTCATGGTCAGGTAATCTACAGTATG | 4.45 | 3.79 | 0.801 | 0.0323 | 1.72 | 1.78 | -0.0214 | 2.55 | 0.209 | 4.04 | 3.22 | 4.26 | 4.73 | 1.77 | 3.01 | 3.55 | 1.97 | 0.414
3 | GGAACGAGCGCAAAGTTGATAGCATCTGTCGACG | -0.42 | -0.495 | -0.634 | -1.33 | -1.01 | -0.773 | -0.719 | -0.723 | -0.818 | -0.372 | -0.951 | -0.446 | -0.392 | -0.219 | -0.2 | -0.823 | -1.24 | -0.905
4 | TCTCGGAGGACACGAAAGGTCTGAGCTCGACATC | 1.62 | -0.101 | -0.378 | -0.264 | 0.204 | -0.0379 | -0.678 | 0.227 | -0.321 | 1.7 | 1.21 | 0.667 | 1.47 | 0.831 | 0.137 | 1.53 | 0.392 | -0.266
5 | ATATGTAGGTTACATCCGGGTCTTTCAGGCTATG | 7.37 | 7.42 | 1.99 | 3.12 | 1.13 | 0.703 | 0.192 | 0.794 | 0.548 | 1.21 | 1.01 | 1.09 | 1.02 | 0.936 | 0.924 | 1.62 | 0.947 | 0.214
6 | CCTACTGGGCAAAAAAGGTCATTGATGCCGATAA | 0.468 | 1.62 | -0.0172 | -0.686 | 2.27 | 4.27 | 1.28 | 4.86 | 0.909 | 3.81 | 4.17 | 4.03 | 4.11 | 0.33 | 4.81 | 3.57 | 0.0156 | 2.05
7 | CCTAGTTGGTCAGGAGGTCCCACACCGGATATGA | 0.207 | 0.483 | -0.124 | -0.0969 | 1.06 | -0.0476 | 0.63 | -0.0305 | 0.95 | 0.64 | 0.775 | 0.48 | 0.629 | -0.686 | 0.0541 | -0.131 | 0.411 | 0.335
8 | TCTCGGAGGACACGAAAAGTCAGAGCTCGACATC | 1.7 | 0.139 | -0.679 | -0.502 | 0.0166 | -0.0938 | -0.142 | 0.141 | -0.037 | 1.72 | 0.803 | 0.704 | 1.37 | 1.08 | 0.187 | 1.27 | 0.205 | -0.252
9 | TTAACAAGGTGAAAGGTCGTTGATGCACGCCTTG | 4.84 | 5.57 | 0.666 | 0.131 | 2.13 | 3.92 | 0.791 | 5.73 | -0.215 | 3.09 | 2.51 | 4.28 | 2.1 | 0.328 | 6.17 | 3.51 | 0.757 | 1.24
10 | CCTACTGGGCCAAAGGTCATTGACTCCAATGCTC | 5.27 | 7.13 | 0.277 | 0.152 | 2.5 | 5.52 | 1.32 | 6.16 | 0.485 | 4.53 | 4.46 | 5.6 | 4.61 | 1.6 | 6.03 | 3.38 | 0.707 | 1.82
11 | CCTACTGGGCCGAGGTCATTGATCAGTCAAAGCA | 1.55 | 2.71 | -0.758 | -1.27 | 2.05 | 4.62 | 2.49 | 4.33 | -0.11 | 3.19 | 3.3 | 4.27 | 3.11 | 1.96 | 4.68 | 3.52 | 2.67 | 4.32
12 | TAGCCTAGGTCATTCAGGGGCCAGTATGGAAAGC | 1.58 | 2.93 | 0.514 | -0.26 | 2.13 | 2.46 | -0.398 | 3.77 | 0.0659 | 4.11 | 3.26 | 6.2 | 4.83 | 1.72 | 2.92 | 3.67 | 0.641 | 1.17
13 | GCATACGGGTCAAAGGTTATAGCATGAATAGAAT | 4.64 | 6.5 | 1.34 | 2.31 | 3.95 | 6.29 | 0.519 | 8.51 | 0.512 | 4.49 | 3.26 | 6.95 | 4.87 | 2.46 | 9.53 | 3.81 | -0.445 | 1.56
14 | ACTTACGGGTCAAGGAGGTTATAGCACGCGTATA | 2.9 | 3.94 | 1.06 | 0.844 | 2.7 | 4.24 | 1.47 | 4.99 | 1.24 | 4.09 | 3.46 | 5.23 | 4.78 | 2.07 | 5.73 | 3.33 | 0.489 | 2.26
15 | CGTCAAAGTTAAAGGTAACGTAACAGAAAGCAGC | 0.379 | 1.17 | 0.513 | 0.594 | 0.332 | 0.394 | 0.0362 | 0.981 | 0.438 | 1.02 | 0.442 | 0.799 | 0.833 | 0.0376 | 0.816 | 0.694 | -0.0792 | -0.165
16 | AAAATGAGGTTAAGATCAGGGAAACAGAATACAT | 3.27 | 3.78 | 1.96 | 0.972 | 1.85 | 1.26 | 0.646 | 2.48 | 0.889 | 2.04 | 1.03 | 2.28 | 1.37 | 1.32 | 2.73 | 2.75 | 0.772 | 0.778
